We go through 61 compounds from PubChem BioAssay AID777 (Sanford-Burnham Center for Chemical Genomics, 2007).

About 19,000 (20%) of roughly 96,000 compounds were called active.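 The calls were made as follows: active = blocking of liver enzyme CYP2C9 beyond about 50% at 5 µM (limit read from the data); inactive = the rest.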 The list is a sample of the results.

The term inhibition denotes the relative decrease from the control value, in per cent.

Sequence of Cytochrome P450 2C9 (Homo sapiens) (P11712 whole entry, looked up): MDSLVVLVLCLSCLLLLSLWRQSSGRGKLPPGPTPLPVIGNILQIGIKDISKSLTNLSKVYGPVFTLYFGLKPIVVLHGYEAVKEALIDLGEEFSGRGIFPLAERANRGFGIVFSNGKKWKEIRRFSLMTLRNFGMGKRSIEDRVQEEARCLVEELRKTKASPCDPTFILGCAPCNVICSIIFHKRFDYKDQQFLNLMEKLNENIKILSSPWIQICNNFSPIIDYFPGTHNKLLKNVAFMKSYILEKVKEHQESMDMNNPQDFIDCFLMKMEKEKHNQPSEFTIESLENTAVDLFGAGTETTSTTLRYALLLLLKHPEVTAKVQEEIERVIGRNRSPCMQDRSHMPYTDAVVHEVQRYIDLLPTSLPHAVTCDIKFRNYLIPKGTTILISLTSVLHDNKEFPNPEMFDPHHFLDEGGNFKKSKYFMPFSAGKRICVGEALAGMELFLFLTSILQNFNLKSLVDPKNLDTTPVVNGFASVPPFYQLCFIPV

This test has as its target Cytochrome P450 2C9 (Homo sapiens) (UniProt P11712). In words: blockers of cytochrome P450 2C9 activity – biochemical, luminescence, ADME assay, primary screen (AID 777). The note with it: CYP2C9 Supersomes, luciferin-H conversion, at 5 µM, active compounds read high.
As to `Cc1ccc(S(=O)(=O)NCC(=O)N2CCN(c3ccccn3)CC2)cc1`, the inhibition is 5.3% (inactive). With `COc1ccccc1NC(=O)c1ccc(C)s1` the figure was -248% (inactive). The same measure for `CN(CCO)Cc1csc2ccc(Br)cc12`: -22.8% (inactive); for `CCCCn1c(CN2CCN(CCO)CC2)nc2ccccc21`: 1.5% (inactive). For the compound `COCCn1c(C)cc(C(=O)CSc2ncnc3sc4c(c23)CCC4)c1C`, the inhibition is -41.7% (inactive). In the case of `O=C(O)CCC(=O)NCc1ccc2[nH]c3c(c2c1)CCCC3`, the inhibition is -5.1% (inactive).

Take `c1ccc2c(C[n+]3csc4ccccc43)cccc2c1`: the inhibition was 76.7% (active). The same measure for `COc1ccc(-c2cc(C(=O)n3cnc4ccccc43)c3ccccc3n2)cc1`: 92.5% (active); for `O=C(COc1ccc(S(=O)(=O)NCCc2ccccc2)cc1)N1CCCC1`: 45.1% (inactive). With `CC1=CC(C)(C)Nc2ccc(OC(=O)C(Cc3ccccc3)N3C(=O)C4CCCCC4C3=O)cc21` (stereo unspecified) the figure was 72.8% (active); with `CN(C(=O)CC(NC(=O)c1ccccc1)(c1ccccc1)c1ccccc1)c1ccccc1`, 21.9% (inactive).

With `CC(C)Cc1oc(C(=O)O)cc1CN`, the inhibition was -3.5% (inactive).

In the case of `CC(=O)N1CCN(CCN=CC2=C(O)CC(C)(C)CC2=O)CC1`, the inhibition is 4% (inactive). The same measure for `Cc1nc2nc(C)c(CCC(=O)N3CCN(c4ccccc4)CC3)c(C)n2n1`: 0.9% (inactive). Consider `CCOC(=O)CN1C(=O)C(=O)c2cc(C)ccc21`, for which the inhibition is 8.3% (inactive). On to `O=S(=O)(NCc1ccccn1)c1ccc(F)cc1`, for which the inhibition is -1.3% (inactive).

With `CCCN1C(=O)C(NS(=O)(=O)c2ccc(N)cc2)(C(F)(F)F)C(C(=O)OC)=C1C` (stereo unspecified), the inhibition is -3.4% (inactive). With `Cn1c(Cc2cccc3ccccc23)nnc1SCC(=O)N1CCN(c2cccc(Cl)c2)CC1` the figure was -15.6% (inactive); with `CCc1nnc(NC(=O)CCC(=O)NCc2ccccc2OC)s1`, -14.5% (inactive). For the compound `CN(C)CCCNc1c2c(c(C#N)c3nc4ccccc4n13)CCC2`, the inhibition is 7.3% (inactive). With `O=C(CN1C(=O)NC(Cc2ccccc2)(Cc2ccccc2)C1=O)NCC1CCCCC1` the figure was 55% (active). For the compound `O=C1CC2(CCCCC2)Oc2ccc(OCC(=O)N3CCOCC3)cc21`, the inhibition is 2.2% (inactive). With `CNC(=O)/C(=C\C=C\c1ccccc1)NC(=O)c1ccc([N+](=O)[O-])cc1` the figure was 22.2% (inactive); with `CCCc1ccc(OCC(=O)NNC(=S)NC(=O)c2ccco2)cc1`, 65.8% (active). With `CCOc1ccccc1C1CC(c2ccc(Cl)cc2)Nc2nc(N)nn21` (stereo unspecified), the inhibition is 51.1% (active). As for `CCOC(=O)CSc1nnc(CNC(=O)c2cccs2)n1-c1ccccc1`, the inhibition is -10.4% (inactive). With `Cc1ccc(-n2c(=O)cc(N3CCN(Cc4ccccc4)CC3)[nH]c2=O)cc1` the figure was 22.1% (inactive); with `CC(=O)Cc1nsc(NC(=O)c2ccc(COc3ccc(C)cc3)o2)n1`, 64.4% (active). The same measure for `N=c1c2c(-c3ccccc3)c(-c3ccccc3)oc2ncn1Cc1ccco1`: 45.2% (inactive); for `O=C(CSc1ncccn1)NC(=O)NCc1ccccc1`: 5.8% (inactive); for `O=C(CCN1C(=O)C2C3C=CC(C3)C2C1=O)Nc1ccccc1F` (stereo unspecified): -2.2% (inactive). With `NC(=O)c1ccsc1NC(=O)c1ccco1`, the inhibition was 61.4% (active). With `COc1cccc(N2CCN(C(=O)C3CCCN(S(=O)(=O)c4cnc[nH]4)C3)CC2)c1` (stereo unspecified) the figure was 36.6% (inactive). For `O=C(Nc1cccc2cccnc12)c1cccc(N2C(=O)CCC2=O)c1`, the inhibition was -71.6% (inactive). In the case of `COc1ccc(C2CC(c3ccc(Cl)cc3Cl)Nc3nc(N)nn32)cc1OC` (stereo unspecified), the inhibition is 9.8% (inactive). With `COc1ccccc1NC(=O)CC(NCCN(C)C)C(=O)O` (stereo unspecified) the figure was -1.4% (inactive); with `Cc1ccc2c(C(=O)CN3CCCC3)c(C)[nH]c2c1`, 49.7% (inactive); with `O=S(=O)(c1ccc(OCC(O)CN2CCN(c3ccccc3Cl)CC2)cc1)N1CCOCC1` (stereo unspecified), 28.3% (inactive). With `COc1ccccc1N1CC(O)=C(c2nc3ccccc3s2)C1=N` the figure was 26.8% (inactive); with `COc1ccc(C(CC(=O)O)NC(=O)Cc2ccccc2)cc1` (stereo unspecified), -10.6% (inactive). With `COn1c(=O)c(=O)n(OC)c2ccccc21` the figure was 3.2% (inactive).

Consider `O=C(NC1CCCC1)c1ccc(Br)s1`, for which the inhibition is 33.9% (inactive).

For `NC(=O)CSc1oc(-c2cccs2)nc1S(=O)(=O)c1ccccc1`, the inhibition was 30.5% (inactive).

As to `Nc1ccc(-c2sc(N)nc2-c2ccccc2)cc1`, the inhibition was 12.4% (inactive). For `FC(F)(F)c1cc(C(F)(F)F)c2ccc(N3CCN(c4ccccc4)CC3)nc2n1`, the inhibition was -7.6% (inactive). The same measure for `CCOCCCNC(=O)C(NC(=O)c1ccc(=O)[nH]c1)c1ccc(C)cc1` (stereo unspecified): 16.2% (inactive); for `COc1cc(-n2c(C)nc3cc(C(=O)NCc4ccco4)ccc32)cc(OC)c1OC`: 8.4% (inactive); for `COc1ccc(-n2c(SCC(=O)NCc3ccco3)nnc2-c2c[nH]c3ccccc23)cc1`: 58.8% (active).

In the case of `N#Cc1ccc(Oc2cc(C(F)(F)F)nc(-c3ccccn3)n2)cc1`, the inhibition is 42% (inactive). The same measure for `CCn1c(Cc2cccs2)nnc1SCC(=O)c1ccc(C)cc1`: 78.7% (active); for `COC(=O)c1cc(OC)c(OC)cc1NC(=O)CSc1ccc(C)cc1`: 21.1% (inactive); for `Cc1ccc(NC(=S)Nc2ncccc2C)c(C)c1`: -26.1% (inactive).

With `O=C(c1cccc(C(=O)N2CCc3ccccc32)n1)N1CCc2ccccc21`, the inhibition was 8.6% (inactive).

`CCOC(=O)c1c(C)[nH]c(C(=O)NCc2ccccc2OC)c1C`: the inhibition is 78.3% (active). For `Cc1cc(C)cc(OCC(=O)NNC(=O)c2cc3ccccc3oc2=O)c1`, the inhibition was -15.8% (inactive). In the case of `CCCCNC(=O)c1ccccc1NC(=O)c1ccccc1N(C)S(C)(=O)=O`, the inhibition is -0.4% (inactive).

As to `COC(=O)c1ccccc1NC(=O)CN(Cc1ccccc1)S(C)(=O)=O`, the inhibition was 27.6% (inactive).

For the compound `CCOc1ccc(CCNC(=O)C(CC)n2nc(C)n3c(cc4sccc43)c2=O)cc1OCC` (stereo unspecified), the inhibition is 51.6% (active). With `O=C(O)CCCCc1nc2ccccc2s1` the figure was 2.4% (inactive).

As to `CCCC(=O)C1=C(N(C)c2ccccc2)CC(C)(C)C(C(=O)OC)C1=O` (stereo unspecified), the inhibition was 13.7% (inactive). The same measure for `Cc1cc(NC(=O)COC(=O)c2ccc(F)c(S(=O)(=O)N3CCOCC3)c2)no1`: -0.2% (inactive).
